# Experimental data from PubChem BioAssay (EPA / NIEHS).
# Inconclusive results are not listed. Active and inactive are the calls of the source. Rule for the calls: active = hit-call score of the fitted dose curve at least 0.9, where 1 is the maximum; inconclusive = response in the unintended direction; inactive = score below 0.9.
# Legend:
# [1] = molecular target: human Vascular Endothelial Growth Factor Receptor 2 (VEGFR2), KDR (gene 3791) (UniProt P35968); experiment: NVS_ENZ_hVEGFR2: NovaScreen (NVS) Enzymatic Assay for human Vascular Endothelial Growth Factor Receptor 2 (VEGFR2) (AID 2283230)
# Chain of human Vascular Endothelial Growth Factor Receptor 2 (VEGFR2), KDR (gene 3791) (P35968 whole entry, looked up): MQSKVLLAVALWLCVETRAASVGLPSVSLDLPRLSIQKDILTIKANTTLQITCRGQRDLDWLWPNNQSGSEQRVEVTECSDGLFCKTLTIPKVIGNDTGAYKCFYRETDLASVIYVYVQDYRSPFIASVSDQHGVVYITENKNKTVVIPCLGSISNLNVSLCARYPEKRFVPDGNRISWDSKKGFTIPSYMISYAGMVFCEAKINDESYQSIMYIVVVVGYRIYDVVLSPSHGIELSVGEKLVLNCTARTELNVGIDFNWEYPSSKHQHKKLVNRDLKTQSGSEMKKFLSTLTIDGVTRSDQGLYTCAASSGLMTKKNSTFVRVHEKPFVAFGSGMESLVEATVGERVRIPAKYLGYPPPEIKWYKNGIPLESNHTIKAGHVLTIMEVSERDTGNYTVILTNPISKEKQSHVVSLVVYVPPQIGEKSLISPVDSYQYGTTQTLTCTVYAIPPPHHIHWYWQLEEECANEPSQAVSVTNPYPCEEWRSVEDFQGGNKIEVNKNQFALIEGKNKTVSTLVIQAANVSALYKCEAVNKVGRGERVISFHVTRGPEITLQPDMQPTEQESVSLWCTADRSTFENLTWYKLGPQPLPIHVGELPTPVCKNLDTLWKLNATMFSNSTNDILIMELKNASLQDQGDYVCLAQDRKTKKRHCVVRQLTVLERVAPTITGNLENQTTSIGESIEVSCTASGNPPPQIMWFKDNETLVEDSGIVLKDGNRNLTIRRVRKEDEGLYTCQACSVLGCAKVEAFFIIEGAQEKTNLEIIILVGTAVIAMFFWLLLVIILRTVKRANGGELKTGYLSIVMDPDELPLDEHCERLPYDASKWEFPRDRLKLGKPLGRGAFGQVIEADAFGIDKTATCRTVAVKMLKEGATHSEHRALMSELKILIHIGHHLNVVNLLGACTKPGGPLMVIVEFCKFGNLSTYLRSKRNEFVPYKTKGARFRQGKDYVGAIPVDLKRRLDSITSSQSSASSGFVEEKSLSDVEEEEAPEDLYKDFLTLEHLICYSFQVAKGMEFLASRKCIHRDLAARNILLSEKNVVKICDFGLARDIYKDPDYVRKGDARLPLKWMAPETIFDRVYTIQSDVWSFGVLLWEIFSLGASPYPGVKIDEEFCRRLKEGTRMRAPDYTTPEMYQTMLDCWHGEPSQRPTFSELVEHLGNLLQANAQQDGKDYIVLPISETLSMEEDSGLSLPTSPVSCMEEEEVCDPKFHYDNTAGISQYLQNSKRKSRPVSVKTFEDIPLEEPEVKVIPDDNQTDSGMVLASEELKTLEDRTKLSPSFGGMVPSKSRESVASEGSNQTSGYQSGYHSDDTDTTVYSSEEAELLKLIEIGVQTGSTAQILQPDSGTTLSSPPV
# Outline: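 Cell-free recombinant VEGFR2 kinase, fluorescent substrate with electrophoretic mobility-shift separation; read 1 h after dosing. Screened at 25 uM in duplicate, hits to concentration-response up to 50 uM; loss-of-signal versus DMSO.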
# [2] = tested on: rat Monoamine Oxidase, MAO-A, Peripheral (MAOAP), gene 29253; experiment: NVS_ENZ_rMAOAP: NovaScreen (NVS) Enzymatic Assay for rat Monoamine Oxidase, MAO-A, Peripheral (MAOAP) (AID 2283237)
# Outline: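 Scintillation counting tracked MAO-A activity in a cell-free rat liver mitochondrial membrane prep, read 1.17 hours after compound addition. Single-point duplicate testing at 25 uM preceded concentration-response follow-up; activity was fitted relative to DMSO.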
# [3] = molecular target: rat Monoamine Oxidase, MAO-B, Central (MAOBC), Maob (gene 25750) (UniProt P19643); experiment: NVS_ENZ_rMAOBC: NovaScreen (NVS) Enzymatic Assay for rat Monoamine Oxidase, MAO-B, Central (MAOBC) (AID 2283238)
# Outline: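 Here MAO-B activity in rat brain preparations is quantified radiometrically, counts taken at 1.17 hours. Concentration-response runs reach 50 uM, with plate controls, and values are fitted as loss of signal from the DMSO baseline.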
# [4] = molecular target: rat Monoamine Oxidase, MAO-B, Peripheral (MAOBP), Maob (gene 25750) (UniProt P19643); experiment: NVS_ENZ_rMAOBP: NovaScreen (NVS) Enzymatic Assay for rat Monoamine Oxidase, MAO-B, Peripheral (MAOBP) (AID 2283242)
# [5] = tested on: rat Monoamine Oxidase, MAO-A, Central (MAOAC), gene 29253; experiment: NVS_ENZ_rMAOAC: NovaScreen (NVS) Enzymatic Assay for rat Monoamine Oxidase, MAO-A, Central (MAOAC) (AID 2283243);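 note: potency refers to inhibition seen as signal drop below DMSO baseline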
# Outline: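 Enzyme from rat brain, cell-free radiodetection format. Counts taken at 1.5 h; activity fitted against DMSO baseline, loss of signal marking inhibition. Confirmatory concentration series followed the 25 uM duplicate screen.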
# [6] = molecular target: sheep Cyclooxygenase-1 (Cox1), PTGS1 (gene 443551) (UniProt P05979); experiment: NVS_ENZ_oCOX1: NovaScreen (NVS) Enzymatic Assay for sheep Cyclooxygenase-1 (Cox1) (AID 2283239);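 note: actives reduce cyclooxygenase activity so potencies are for inhibitors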
# Chain of sheep Cyclooxygenase-1 (Cox1), PTGS1 (gene 443551) (P05979 whole entry, looked up): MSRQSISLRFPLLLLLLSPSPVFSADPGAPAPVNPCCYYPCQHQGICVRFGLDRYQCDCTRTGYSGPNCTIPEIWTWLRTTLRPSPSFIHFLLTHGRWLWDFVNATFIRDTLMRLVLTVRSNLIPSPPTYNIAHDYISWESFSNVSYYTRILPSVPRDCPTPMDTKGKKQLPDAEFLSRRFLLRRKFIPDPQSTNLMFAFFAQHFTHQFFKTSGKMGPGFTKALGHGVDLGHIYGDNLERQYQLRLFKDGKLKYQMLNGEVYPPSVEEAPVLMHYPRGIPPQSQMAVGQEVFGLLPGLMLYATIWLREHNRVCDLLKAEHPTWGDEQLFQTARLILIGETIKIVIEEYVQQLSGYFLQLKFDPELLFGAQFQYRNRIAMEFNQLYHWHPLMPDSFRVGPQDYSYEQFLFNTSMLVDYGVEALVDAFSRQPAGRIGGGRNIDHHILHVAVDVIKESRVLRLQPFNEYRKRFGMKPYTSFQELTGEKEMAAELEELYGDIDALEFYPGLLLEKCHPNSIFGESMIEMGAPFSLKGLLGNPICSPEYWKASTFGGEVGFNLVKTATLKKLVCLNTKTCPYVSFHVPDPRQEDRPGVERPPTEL
# Outline: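 Absorbance read-out of cyclooxygenase activity in a cell-free preparation from sheep seminal vesicles, taken 0.66 hour after dosing. Initial testing was in duplicate at 25 uM, and confirmatory testing was run in concentration series.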
# [7] = molecular target: Adenosine receptor A1 (Bos taurus) (UniProt P28190); experiment: NVS_GPCR_bAdoR_NonSelective: NovaScreen (NVS) G Protein-Coupled Receptor Assay for bovine Adenosine Receptor (AdoR), Non-selective Binding (AID 2283244)
# Outline: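 Cell-free binding with membranes from bovine striatum: radioligand displaced by test chemical, read after 1 h by filtration and scintillation. Single-point 25 uM duplicate primary, 50 uM top concentration in follow-up curves, DMSO baseline.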
# [8] = molecular target: rat Acetylcholinesterase (AChE), Ache (gene 83817) (UniProt P37136); experiment: NVS_ENZ_rAChE: NovaScreen (NVS) Enzymatic Assay for rat Acetylcholinesterase (AChE) (AID 2283233)
# Chain of rat Acetylcholinesterase (AChE), Ache (gene 83817) (P37136 whole entry, looked up): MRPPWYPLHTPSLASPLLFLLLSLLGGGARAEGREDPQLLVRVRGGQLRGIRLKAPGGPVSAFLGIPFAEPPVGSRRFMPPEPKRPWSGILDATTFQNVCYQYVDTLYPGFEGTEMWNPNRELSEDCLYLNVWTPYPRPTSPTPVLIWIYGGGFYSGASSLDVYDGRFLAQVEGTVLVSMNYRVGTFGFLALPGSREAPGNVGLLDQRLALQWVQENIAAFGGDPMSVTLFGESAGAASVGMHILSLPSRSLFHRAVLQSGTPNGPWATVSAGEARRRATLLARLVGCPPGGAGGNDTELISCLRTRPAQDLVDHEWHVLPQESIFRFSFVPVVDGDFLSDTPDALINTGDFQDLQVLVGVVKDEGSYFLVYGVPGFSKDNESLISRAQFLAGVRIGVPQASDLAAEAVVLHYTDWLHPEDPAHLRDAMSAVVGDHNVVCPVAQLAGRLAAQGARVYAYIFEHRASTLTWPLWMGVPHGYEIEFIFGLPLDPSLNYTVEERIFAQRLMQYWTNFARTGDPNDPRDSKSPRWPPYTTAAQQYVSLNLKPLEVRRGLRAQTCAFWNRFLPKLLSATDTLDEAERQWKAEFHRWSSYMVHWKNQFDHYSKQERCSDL
# Outline: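 Compounds first screened at 25 uM in duplicate, then those passing threshold tested in concentration series up to 50 uM, against AChE from rat brain membranes. Enzyme activity read by absorbance at 0.33 h; inhibition scored versus DMSO.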
# [9] = molecular target: human Adenosine A1 Receptor (AdoRA1), ADORA1 (gene 134) (UniProt P30542); experiment: NVS_GPCR_hAdoRA1: NovaScreen (NVS) G Protein-Coupled Receptor Assay for human Adenosine A1 Receptor (AdoRA1) (AID 2283254)
# Chain of human Adenosine A1 Receptor (AdoRA1), ADORA1 (gene 134) (P30542 whole entry, looked up): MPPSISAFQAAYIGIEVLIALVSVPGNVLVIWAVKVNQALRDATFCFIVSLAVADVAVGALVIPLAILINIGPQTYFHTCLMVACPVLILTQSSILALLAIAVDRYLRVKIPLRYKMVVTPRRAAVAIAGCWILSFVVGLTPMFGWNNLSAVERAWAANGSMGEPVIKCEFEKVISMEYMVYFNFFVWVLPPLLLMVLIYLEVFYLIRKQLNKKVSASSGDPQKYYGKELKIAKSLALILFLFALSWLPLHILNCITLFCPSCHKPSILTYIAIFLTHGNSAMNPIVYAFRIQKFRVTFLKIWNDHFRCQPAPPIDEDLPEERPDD
# Outline: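 Each chemical is first tested twice at 25 uM, actives later in dilution series, against a radioligand bound to human cortex membranes; after 1 h, filter-retained counts are compared with DMSO controls, lower signal indicating displacement.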
# [10] = molecular target: human Adenosine A2a Receptor (AdoRA2a), ADORA2A (gene 135) (UniProt P29274); experiment: NVS_GPCR_hAdoRA2a: NovaScreen (NVS) G Protein-Coupled Receptor Assay for human Adenosine A2a Receptor (AdoRA2a) (AID 2283256)
# Chain of human Adenosine A2a Receptor (AdoRA2a), ADORA2A (gene 135) (P29274 whole entry, looked up): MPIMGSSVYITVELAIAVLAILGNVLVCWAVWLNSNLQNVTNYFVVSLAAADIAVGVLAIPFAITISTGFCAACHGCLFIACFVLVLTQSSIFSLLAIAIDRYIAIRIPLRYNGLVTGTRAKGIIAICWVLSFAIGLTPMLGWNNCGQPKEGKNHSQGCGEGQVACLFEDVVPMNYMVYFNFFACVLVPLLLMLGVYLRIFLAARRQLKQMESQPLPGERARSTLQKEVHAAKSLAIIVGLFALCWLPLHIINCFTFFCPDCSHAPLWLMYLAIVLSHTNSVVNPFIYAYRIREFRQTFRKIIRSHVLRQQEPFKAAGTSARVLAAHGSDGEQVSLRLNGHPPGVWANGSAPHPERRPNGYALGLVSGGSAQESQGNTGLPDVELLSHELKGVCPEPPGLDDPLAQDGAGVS
# Outline: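 Compounds screened in duplicate at 25 uM, with actives followed up in concentration series, for displacement of a radioligand from HEK293-derived receptor protein. Bound counts read by filter scintillation at 1.5 hours, DMSO as baseline.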
# [11] = molecular target: guinea pig Opioid, Kappa 1 Receptor (OpiateK), OPRK1 (gene 100135587) (UniProt P41144); experiment: NVS_GPCR_gOpiateK: NovaScreen (NVS) G Protein-Coupled Receptor Assay for guinea pig Opioid, Kappa 1 Receptor (OpiateK) (AID 2283252);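 note: radioligand displacement from kappa opioid receptor in guinea pig cerebellar membranes; active means reduced radioligand binding relative to DMSO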
# Chain of guinea pig Opioid, Kappa 1 Receptor (OpiateK), OPRK1 (gene 100135587) (P41144 whole entry, looked up): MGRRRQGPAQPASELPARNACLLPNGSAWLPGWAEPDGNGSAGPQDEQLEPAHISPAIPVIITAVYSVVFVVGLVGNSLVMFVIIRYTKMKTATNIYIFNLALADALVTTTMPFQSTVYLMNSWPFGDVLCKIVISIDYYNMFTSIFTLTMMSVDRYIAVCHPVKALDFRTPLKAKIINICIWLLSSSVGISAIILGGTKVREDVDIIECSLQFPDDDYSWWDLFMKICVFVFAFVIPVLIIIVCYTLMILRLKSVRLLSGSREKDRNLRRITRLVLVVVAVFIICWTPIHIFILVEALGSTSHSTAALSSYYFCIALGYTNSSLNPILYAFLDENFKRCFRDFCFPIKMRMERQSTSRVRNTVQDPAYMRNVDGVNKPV
# Outline: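 Radioligand competition binding using guinea pig cerebellum membrane fraction; 2 h exposure; filter radiodetection. Single concentration 25 uM (duplicate), follow-up concentration-response for actives.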
# [12] = molecular target: guinea pig Leukotriene D4 Receptor (LTD4), CYSLTR1 (gene 100135514) (UniProt Q2NNR5); experiment: NVS_GPCR_gLTD4: NovaScreen (NVS) G Protein-Coupled Receptor Assay for guinea pig Leukotriene D4 Receptor (LTD4) (AID 2283248)
# Chain of guinea pig Leukotriene D4 Receptor (LTD4), CYSLTR1 (gene 100135514) (Q2NNR5 whole entry, looked up): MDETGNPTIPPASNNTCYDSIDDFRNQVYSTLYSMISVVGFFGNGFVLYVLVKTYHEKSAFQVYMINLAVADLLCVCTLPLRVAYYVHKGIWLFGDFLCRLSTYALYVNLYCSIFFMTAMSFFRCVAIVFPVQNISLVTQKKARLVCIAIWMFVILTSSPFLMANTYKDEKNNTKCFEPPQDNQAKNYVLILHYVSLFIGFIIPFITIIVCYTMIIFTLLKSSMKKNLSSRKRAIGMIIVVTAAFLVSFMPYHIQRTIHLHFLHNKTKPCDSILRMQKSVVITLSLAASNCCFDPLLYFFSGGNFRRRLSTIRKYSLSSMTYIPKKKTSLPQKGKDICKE
# Outline: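 Guinea pig lung membrane preparation; bound radioligand measured by filter scintillation after 1 h, loss of signal versus DMSO marking displacement. Compounds tested at 25 uM in duplicate, hits retested to max 50 uM.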
# [13] = molecular target: human Serotonin, 5-Hydroxytryptamine Receptor 2A (5HT2A), HTR2A (gene 3356) (UniProt P28223); experiment: NVS_GPCR_h5HT2A: NovaScreen (NVS) G Protein-Coupled Receptor Assay for human Serotonin, 5-Hydroxytryptamine Receptor 2A (5HT2A) (AID 2283249)
# Outline: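 Radioligand displacement on human cortex tissue extract, counted by filtration and scintillation 1.5 h post-dosing. Initial single-concentration screen at 25 uM in duplicate, concentration series in follow-up; DMSO as baseline.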
# [14] = tested on: guinea pig Leukotriene B4 Receptor (LTB4), gene 100379538; experiment: NVS_GPCR_gLTB4: NovaScreen (NVS) G Protein-Coupled Receptor Assay for guinea pig Leukotriene B4 Receptor (LTB4) (AID 2283247)
# Outline: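 Membranes from guinea pig spleen incubated 2 h with radioligand and compound; bound counts measured by filtration and scintillation. Screened first at 25 uM in duplicate, then actives titrated to a 50 uM top concentration relative to DMSO.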
# [15] = tested on: bovine Angiotensin II Receptor Type 2 (AT2), gene 407157; experiment: NVS_GPCR_bAT2: NovaScreen (NVS) G Protein-Coupled Receptor Assay for bovine Angiotensin II Receptor Type 2 (AT2) (AID 2283240)
# Outline: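 Radioligand displacement on bovine cerebellar membranes, 1 hour incubation, filter-based scintillation counting; loss of signal vs DMSO. Duplicate single-point screen at 25 uM, then concentration-response to 50 uM maximum.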
# [16] = molecular target: human Serotonin, 5-Hydroxytryptamine Receptor 5A (5HT5A), HTR5A (gene 3361) (UniProt P47898); experiment: NVS_GPCR_h5HT5A: NovaScreen (NVS) G Protein-Coupled Receptor Assay for human Serotonin, 5-Hydroxytryptamine Receptor 5A (5HT5A) (AID 2283251)
# Chain of human Serotonin, 5-Hydroxytryptamine Receptor 5A (5HT5A), HTR5A (gene 3361) (P47898 whole entry, looked up): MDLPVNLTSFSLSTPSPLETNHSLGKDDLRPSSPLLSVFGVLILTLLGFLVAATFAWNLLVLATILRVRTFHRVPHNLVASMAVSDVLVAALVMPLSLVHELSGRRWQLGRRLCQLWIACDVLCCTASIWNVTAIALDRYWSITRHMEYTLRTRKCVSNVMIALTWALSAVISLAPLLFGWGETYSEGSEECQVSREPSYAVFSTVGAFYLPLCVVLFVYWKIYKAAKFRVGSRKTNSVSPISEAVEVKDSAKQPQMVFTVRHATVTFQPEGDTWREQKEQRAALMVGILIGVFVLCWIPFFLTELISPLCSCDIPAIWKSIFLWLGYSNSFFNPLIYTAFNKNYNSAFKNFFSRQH
# Outline: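 Membranes from HEK293 cells, radioligand binding read by filtration and scintillation after 1 h. Single-concentration duplicate testing at 25 uM, then concentration-response for actives; positive-direction fitting relative to DMSO.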
# [17] = molecular target: human Serotonin, 5-Hydroxytryptamine Receptor 7 (5HT7), HTR7 (gene 3363) (UniProt P34969); experiment: NVS_GPCR_h5HT7: NovaScreen (NVS) G Protein-Coupled Receptor Assay for human Serotonin, 5-Hydroxytryptamine Receptor 7 (5HT7) (AID 2283255);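 note: hits reduce specific radioligand binding relative to DMSO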
# Outline: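 Filter-bound radioactivity counted after 1 h, with loss of specific radioligand binding fitted against DMSO. Membrane protein came from CHO cells expressing human 5HT7. Chemicals were tested first at 25 uM in duplicate, then in concentration series if active.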
# [18] = molecular target: human Adrenergic, Beta 1 Receptor (Adrb1), ADRB1 (gene 153) (UniProt P08588); experiment: NVS_GPCR_hAdrb1: NovaScreen (NVS) G Protein-Coupled Receptor Assay for human Adrenergic, Beta 1 Receptor (Adrb1) (AID 2283258)
# Chain of human Adrenergic, Beta 1 Receptor (Adrb1), ADRB1 (gene 153) (P08588 whole entry, looked up): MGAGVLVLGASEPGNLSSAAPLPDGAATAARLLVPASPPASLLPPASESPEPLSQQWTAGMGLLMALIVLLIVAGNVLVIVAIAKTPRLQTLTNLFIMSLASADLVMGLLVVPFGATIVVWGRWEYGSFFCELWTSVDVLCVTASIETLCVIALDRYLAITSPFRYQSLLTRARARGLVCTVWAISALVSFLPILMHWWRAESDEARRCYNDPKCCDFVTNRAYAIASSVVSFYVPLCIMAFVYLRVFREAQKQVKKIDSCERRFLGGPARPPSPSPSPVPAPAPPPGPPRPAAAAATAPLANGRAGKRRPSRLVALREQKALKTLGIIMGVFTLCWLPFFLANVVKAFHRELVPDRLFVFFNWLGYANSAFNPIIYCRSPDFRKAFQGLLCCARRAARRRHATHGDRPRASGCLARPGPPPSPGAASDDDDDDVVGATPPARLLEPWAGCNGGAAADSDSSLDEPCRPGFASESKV
# Outline: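 Membranes/protein extracted from human neuroepithelioma cells, radioligand competition binding read by filtration and scintillation 2 h post-dose. Single 25 uM duplicate screen, then concentration-response follow-up; DMSO as negative control.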
# [19] = molecular target: human Adrenergic, Alpha 2c Receptor (Adra2C), ADRA2C (gene 152) (UniProt P18825); experiment: NVS_GPCR_hAdra2C: NovaScreen (NVS) G Protein-Coupled Receptor Assay for human Adrenergic, Alpha 2c Receptor (Adra2C) (AID 2283259)
# Outline: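 Screened first in duplicate at 25 uM, with actives then run as concentration series. Membranes from Sf9 cells were exposed for 1 h, and displacement of radioligand was counted after filtration, using DMSO as baseline.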
# [20] = molecular target: human Adrenergic, Beta 3 Receptor (Adrb3), ADRB3 (gene 155) (UniProt P13945); experiment: NVS_GPCR_hAdrb3: NovaScreen (NVS) G Protein-Coupled Receptor Assay for human Adrenergic, Beta 3 Receptor (Adrb3) (AID 2283262)
# Outline: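 A cell-free filter binding assay read by scintillation counting, with displacement of a specific radioligand measured after 1 hour. The receptor source was SK-N-MC extracts (cells pretreated with isoproterenol and 8-bromo-cAMP). Compounds were first tested at 25 uM in duplicate and then in concentration series.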
compound,measurement,setting,value
Oc1cc(Cl)c(Cl)cc1Cl,outcome,[1],inactive
same,AC50,[2],19.6 µM (active)
same,AC50,[3],8.69 µM (active)
same,AC50,[4],17.7 µM (active)
same,AC50,[5],16.5 µM (active)
CC(C)(C)c1ccccc1O,outcome,[6],inactive
same,outcome,[7],inactive
O=C(N[C@H]1CN2CCC1CC2)c1ccc2c(c1)OCCO2,outcome,[1],inactive
CCOC(=O)C(SP(=S)(OC)OC)c1ccccc1 (stereo not drawn),AC50,[8],10.2 µM (active)
Oc1ccc(Cc2ccc(O)cc2)cc1,AC50,[5],25 µM (active)
COc1ccc(N)cc1,AC50,[6],26 µM (active)
Nc1ncn[nH]1,outcome,[6],inactive
CC(C=O)Cc1ccc2c(c1)OCO2 (stereo not drawn),AC50,[6],25 µM (active)
Cc1cc(C(C)(C)c2ccc(O)c(C)c2)ccc1O,AC50,[9],8.39 µM (active)
same,outcome,[10],inactive
C=CC(=O)NC(C)(C)CC(C)=O,AC50,[6],21.4 µM (active)
O=C(CBr)c1ccc(O)cc1,outcome,[1],inactive
O=C1C=CC(=O)c2ccccc21,AC50,[5],25 µM (active)
same,AC50,[11],37.8 µM (active)
c1ccc2sc(SNC3CCCCC3)nc2c1,outcome,[6],inactive
OC(Cc1ccccc1Cl)(Cn1cncn1)C1(Cl)CC1 (stereo not drawn),outcome,[5],inactive
O=[N+]([O-])c1cccc2ccccc12,outcome,[6],inactive
[Cl][Sn]([c]1ccccc1)([c]1ccccc1)[c]1ccccc1,outcome,[6],inactive
same,outcome,[10],inactive
CCOC(=O)CCN(SN(C)C(=O)Oc1cccc2c1OC(C)(C)C2)C(C)C,AC50,[8],1.33 µM (active)
CN(C)CCN(C)C,outcome,[6],inactive
OCCN(CCO)CCO,outcome,[1],inactive
CCOC(=O)CC(=O)CCl,outcome,[12],inactive
Nc1c(Oc2ccccc2)cc(O)c2c1C(=O)c1ccccc1C2=O,outcome,[11],inactive
CCN(N=O)C(N)=O,outcome,[12],inactive
N#CCCC(Br)(C#N)CBr (stereo not drawn),AC50,[6],4.04 µM (active)
same,outcome,[11],inactive
O=C(O)COc1cc(Cl)c(Cl)cc1Cl,outcome,[6],inactive
COc1ccccc1N,AC50,[6],0.146 µM (active)
Cc1ccccc1OP(=O)(Oc1ccccc1C)Oc1ccccc1C,outcome,[9],inactive
CC(C)O.CC(C)O.OCCN(CCO)CCO.OCCN(CCO)CCO.[Ti],AC50,[1],6.5 µM (active)
same,outcome,[13],inactive
Oc1cccc(-c2ccccc2)c1,AC50,[5],10.9 µM (active)
O=c1oc2ccccc2c(O)c1C(CC(O)c1ccc(-c2ccc(Br)cc2)cc1)c1ccccc1 (stereo not drawn),AC50,[6],1.31 µM (active)
same,AC50,[12],9.92 µM (active)
same,outcome,[11],inactive
same,AC50,[9],23.9 µM (active)
Cc1cccc(OP(=O)(Oc2cccc(C)c2)Oc2cccc(C)c2)c1,outcome,[10],inactive
O=C1c2ccccc2C(=O)C1C(=O)C(c1ccccc1)c1ccc(Cl)cc1 (stereo not drawn),outcome,[6],inactive
Oc1c(Cl)cc(Cl)cc1Cl,outcome,[5],inactive
same,outcome,[14],inactive
N#Cc1cccnc1,outcome,[1],inactive
same,outcome,[15],inactive
CCOP(=O)(OCC)OC(=CCl)c1ccc(Cl)cc1Cl,AC50,[8],6.51 µM (active)
same,AC50,[11],18.3 µM (active)
same,outcome,[9],inactive
CCCCCCCCCCCCc1cccc(S(=O)(=O)O)c1,AC50,[1],9.17 µM (active)
same,AC50,[6],5.06 µM (active)
same,AC50,[5],10.6 µM (active)
same,AC50,[14],10.5 µM (active)
same,AC50,[12],22.5 µM (active)
same,AC50,[16],13.7 µM (active)
same,AC50,[17],14.3 µM (active)
same,AC50,[18],9.54 µM (active)
same,AC50,[19],6.82 µM (active)
O=C1C[C@@H]2OCC=C3CN4CC[C@]56c7ccccc7N1[C@H]5[C@H]2[C@H]3C[C@H]46,outcome,[11],inactive
CCCCOC(C)=O,outcome,[12],inactive
same,outcome,[9],inactive
O=C(O)C1(c2ccc3c(c2)OC[C@H](Cc2ccc(-c4ccccc4)cc2)[C@H]3O)CCCC1,AC50,[14],0.00229 µM (active)
same,outcome,[12],inactive
same,outcome,[16],inactive
same,AC50,[18],25 µM (active)
same,outcome,[20],inactive
